{"source": "the supplement of paper PMC8728848", "assay_in_all_cases": "glycan array binding signal (z-score within array); higher = stronger binding", "settings_in_all_cases": "glycan notation: IUPAC condensed, linker removed", "key": {"[1]": {"system": "Neu5Ac(a2-3)Gal(b1-4)GlcNAc(b1-2)Man(a1-3)[Neu5Ac(a2-3)Gal(b1-4)GlcNAc(b1-2)Man(a1-6)]Man(b1-4)GlcNAc(b1-4)[Fuc(a1-6)]GlcNAc", "summary_of_the_method": "(§1)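 Glycan array data were curated from 3228 arrays in the Consortium for Functional Glycomics database and kept only where the protein sequence was available. Glycan names were converted to IUPAC-condensed notation, and columns mapping to the same glycan were averaged. The binding signal is a within-array Z-score, averaged across arrays of the same protein sequence at different concentrations or buffers and across linkers. Negative Z-scores can be read as non-binding.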"}, "[2]": {"system": "Neu5Ac(a2-3)Gal(b1-3)GlcNAc(b1-3)Gal(b1-4)GlcNAc", "summary_of_the_method": "as §1"}, "[3]": {"system": "Neu5Ac(a2-3)Gal(b1-3)GlcNAc6S", "summary_of_the_method": "as §1"}, "[4]": {"system": "Neu5Ac(a2-3)Gal(b1-3)[Fuc(a1-4)]GlcNAc", "summary_of_the_method": "as §1"}, "[5]": {"system": "Neu5Ac(a2-3)Gal(b1-3)[Neu5Ac(a2-6)]GalNAc", "summary_of_the_method": "as §1"}, "[6]": {"system": "Neu5Ac(a2-3)Gal(b1-3)GlcNAc(b1-6)GalNAc", "summary_of_the_method": "as §1"}, "[7]": {"system": "Neu5Ac(a2-3)Gal(b1-4)GlcNAc(b1-2)Man", "summary_of_the_method": "as §1"}, "[8]": {"system": "Neu5Ac(a2-3)Gal(b1-3)GlcNAc(b1-4)Gal(b1-4)Glc", "summary_of_the_method": "as §1"}, "[9]": {"system": "Neu5Ac(a2-3)Gal(b1-4)GlcNAc(b1-2)Man(a1-3)[GlcNAc(b1-4)][Neu5Ac(a2-3)Gal(b1-4)GlcNAc(b1-2)Man(a1-6)]Man(b1-4)GlcNAc(b1-4)GlcNAc", "summary_of_the_method": "as §1"}, "[10]": {"system": "Neu5Ac(a2-3)Gal(b1-4)GlcNAc(b1-2)Man(a1-3)[Neu5Ac(a2-6)Gal(b1-4)GlcNAc(b1-2)Man(a1-6)]Man(b1-4)GlcNAc(b1-4)GlcNAc", "summary_of_the_method": "as §1"}}, "note": "The entries come from a sample that favours the strongest signals as a whole.", "data": [{"substance": "AgI/IIC123-GFP (Streptococcus mutans)", "values": [{"measurement": "glycan array binding signal (z-score)", "setting": "[1]", "result": -0.442}]}, {"substance": "SiiE (Salmonella typhimurium), A0A0H3NVH0", "values": [{"measurement": "glycan array binding signal (z-score)", "setting": "[2]", "result": -0.888}]}, {"substance": "Actinohivin (Actinomycete K97)", "values": [{"measurement": "glycan array binding signal (z-score)", "setting": "[3]", "result": -0.191}, {"measurement": "glycan array binding signal (z-score)", "setting": "[4]", "result": -0.196}]}, {"substance": "MIC3-MAR1b (Eimeria tenella), B6VCV4", "values": [{"measurement": "glycan array binding signal (z-score)", "setting": "[5]", "result": -0.355}]}, {"substance": "LcI (Legionella pneumophila)", "values": [{"measurement": "glycan array binding signal (z-score)", "setting": "[6]", "result": 3.77}, {"measurement": "glycan array binding signal (z-score)", "setting": "[7]", "result": 2.16}]}, {"substance": "AgI/II Vhelical-GFP (Streptococcus mutans)", "values": [{"measurement": "glycan array binding signal (z-score)", "setting": "[8]", "result": -0.297}, {"measurement": "glycan array binding signal (z-score)", "setting": "[9]", "result": 0.396}, {"measurement": "glycan array binding signal (z-score)", "setting": "[10]", "result": -0.182}]}, {"substance": "BambL (Burhholderia ambifaria), Q0B4G1", "values": [{"measurement": "glycan array binding signal (z-score)", "setting": "[2]", "result": -0.316}]}, {"substance": "GspB (Streptococcus gordonii), Q939N5", "values": [{"measurement": "glycan array binding signal (z-score)", "setting": "[3]", "result": -0.2}, {"measurement": "glycan array binding signal (z-score)", "setting": "[5]", "result": 3.61}]}]}
